Here are results for one compound from ChEMBL document CHEMBL2218924, “A broad activity screen in support of a chemogenomic map for kinase signalling research and drug discovery” (Biochem J, 2013).

For test [1], the target named is T1, Ephrin type-A receptor 3 (Homo sapiens) (UniProt P29320).
T1 sequence (whole entry): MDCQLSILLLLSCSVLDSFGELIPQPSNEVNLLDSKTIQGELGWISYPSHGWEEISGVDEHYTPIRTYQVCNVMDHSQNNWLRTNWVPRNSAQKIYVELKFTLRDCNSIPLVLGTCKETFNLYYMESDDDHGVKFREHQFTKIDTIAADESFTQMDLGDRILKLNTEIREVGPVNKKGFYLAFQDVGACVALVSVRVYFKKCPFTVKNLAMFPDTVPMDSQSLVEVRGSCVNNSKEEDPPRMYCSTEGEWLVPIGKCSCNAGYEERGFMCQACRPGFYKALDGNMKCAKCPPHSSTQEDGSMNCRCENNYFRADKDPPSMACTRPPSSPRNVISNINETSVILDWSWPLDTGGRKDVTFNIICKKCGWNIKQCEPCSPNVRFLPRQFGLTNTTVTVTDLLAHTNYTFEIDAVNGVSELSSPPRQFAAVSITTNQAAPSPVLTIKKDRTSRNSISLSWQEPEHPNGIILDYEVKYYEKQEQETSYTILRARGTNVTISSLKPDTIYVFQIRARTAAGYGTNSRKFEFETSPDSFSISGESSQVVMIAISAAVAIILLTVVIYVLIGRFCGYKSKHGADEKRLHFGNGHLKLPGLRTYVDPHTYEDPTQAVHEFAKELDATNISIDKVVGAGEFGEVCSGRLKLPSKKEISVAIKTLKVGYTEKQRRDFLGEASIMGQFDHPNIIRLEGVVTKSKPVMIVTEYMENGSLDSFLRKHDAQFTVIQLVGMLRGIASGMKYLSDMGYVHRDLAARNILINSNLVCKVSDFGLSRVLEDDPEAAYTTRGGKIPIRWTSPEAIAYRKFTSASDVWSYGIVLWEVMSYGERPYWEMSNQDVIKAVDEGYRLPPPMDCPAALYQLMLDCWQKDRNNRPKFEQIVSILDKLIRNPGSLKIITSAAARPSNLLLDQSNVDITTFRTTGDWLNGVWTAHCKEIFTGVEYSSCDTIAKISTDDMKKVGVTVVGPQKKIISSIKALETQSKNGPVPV
The conditions noted are these: at 10 µM.

Test [2] deals with Ephrin type-A receptor 4 (Homo sapiens) (UniProt P54764). The conditions noted are these: at 1 µM.
Test [3] shares this target. The conditions noted are these: at 10 µM.
The target in test [4] is Ephrin type-A receptor 5 (Homo sapiens) (UniProt P54756). The conditions noted are these: at 1 µM.
For test [5] the target is unchanged. The following applies: at 10 µM.
Test [6] addresses Ephrin type-A receptor 7 (Homo sapiens) (UniProt Q15375). The conditions noted are these: at 1 µM.
The target is the same in test [7]. The conditions noted are these: at 10 µM.
In test [8] the target is T2, Ephrin type-A receptor 8 (Homo sapiens) (UniProt P29322).
T2 sequence (whole entry): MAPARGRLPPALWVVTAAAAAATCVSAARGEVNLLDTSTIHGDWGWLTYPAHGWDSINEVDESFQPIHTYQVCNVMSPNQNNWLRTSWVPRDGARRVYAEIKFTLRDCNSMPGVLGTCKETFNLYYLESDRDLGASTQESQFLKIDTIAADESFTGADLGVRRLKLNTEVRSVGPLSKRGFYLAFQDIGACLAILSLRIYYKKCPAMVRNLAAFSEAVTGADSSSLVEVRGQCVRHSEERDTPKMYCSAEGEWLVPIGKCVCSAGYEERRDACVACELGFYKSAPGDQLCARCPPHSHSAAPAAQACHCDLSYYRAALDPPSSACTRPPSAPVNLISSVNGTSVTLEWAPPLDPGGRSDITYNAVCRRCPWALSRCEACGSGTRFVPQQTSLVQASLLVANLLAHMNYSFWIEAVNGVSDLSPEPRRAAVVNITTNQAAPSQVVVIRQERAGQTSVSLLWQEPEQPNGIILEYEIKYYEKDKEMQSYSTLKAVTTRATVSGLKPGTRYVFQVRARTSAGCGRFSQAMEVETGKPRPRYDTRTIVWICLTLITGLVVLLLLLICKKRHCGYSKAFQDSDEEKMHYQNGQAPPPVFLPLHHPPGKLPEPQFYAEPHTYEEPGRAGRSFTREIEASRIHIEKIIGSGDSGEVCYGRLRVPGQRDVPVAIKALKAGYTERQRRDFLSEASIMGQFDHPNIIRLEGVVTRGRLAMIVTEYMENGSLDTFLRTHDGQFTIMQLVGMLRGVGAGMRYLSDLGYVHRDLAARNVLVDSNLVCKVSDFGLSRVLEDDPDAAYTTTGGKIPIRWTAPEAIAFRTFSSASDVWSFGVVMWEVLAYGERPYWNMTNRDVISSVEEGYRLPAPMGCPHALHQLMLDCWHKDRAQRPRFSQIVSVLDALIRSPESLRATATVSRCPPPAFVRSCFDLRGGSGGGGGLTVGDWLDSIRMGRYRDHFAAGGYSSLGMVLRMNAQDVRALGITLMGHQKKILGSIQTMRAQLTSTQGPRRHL
The following applies: at 1 µM.

For test [9], the target named is T2, Ephrin type-A receptor 8 (Homo sapiens). The following applies: at 10 µM.
Test [10] addresses T3, Ephrin type-B receptor 1 (Homo sapiens) (UniProt P54762).
T3 sequence (whole entry): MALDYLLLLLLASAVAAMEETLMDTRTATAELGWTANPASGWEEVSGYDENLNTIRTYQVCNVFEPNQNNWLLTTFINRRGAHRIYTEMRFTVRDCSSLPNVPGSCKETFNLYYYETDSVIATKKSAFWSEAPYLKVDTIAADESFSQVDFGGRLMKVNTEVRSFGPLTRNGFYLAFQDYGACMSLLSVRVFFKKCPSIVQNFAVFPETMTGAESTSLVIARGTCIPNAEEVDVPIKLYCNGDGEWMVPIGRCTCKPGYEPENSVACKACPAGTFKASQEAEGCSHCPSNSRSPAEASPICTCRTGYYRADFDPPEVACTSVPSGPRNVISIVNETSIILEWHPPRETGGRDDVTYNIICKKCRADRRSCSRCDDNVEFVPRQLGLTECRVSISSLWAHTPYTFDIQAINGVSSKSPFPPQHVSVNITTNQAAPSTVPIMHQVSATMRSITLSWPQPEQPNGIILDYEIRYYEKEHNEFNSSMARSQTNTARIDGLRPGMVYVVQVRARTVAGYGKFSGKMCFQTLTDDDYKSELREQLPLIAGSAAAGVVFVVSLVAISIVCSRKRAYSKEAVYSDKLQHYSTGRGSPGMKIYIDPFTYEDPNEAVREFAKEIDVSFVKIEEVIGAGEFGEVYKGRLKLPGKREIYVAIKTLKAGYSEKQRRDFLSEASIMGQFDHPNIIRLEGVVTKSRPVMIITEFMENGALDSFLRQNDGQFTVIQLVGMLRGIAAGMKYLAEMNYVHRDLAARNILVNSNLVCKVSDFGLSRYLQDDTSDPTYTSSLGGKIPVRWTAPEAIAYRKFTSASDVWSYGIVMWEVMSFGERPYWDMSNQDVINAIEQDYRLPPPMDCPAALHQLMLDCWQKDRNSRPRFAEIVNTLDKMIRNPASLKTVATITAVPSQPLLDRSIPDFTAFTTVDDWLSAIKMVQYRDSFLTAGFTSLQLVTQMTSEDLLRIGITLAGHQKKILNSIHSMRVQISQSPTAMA
The conditions noted are these: at 1 µM.

Ephrin type-A receptor 4 (Homo sapiens), sequence (P54764 whole entry): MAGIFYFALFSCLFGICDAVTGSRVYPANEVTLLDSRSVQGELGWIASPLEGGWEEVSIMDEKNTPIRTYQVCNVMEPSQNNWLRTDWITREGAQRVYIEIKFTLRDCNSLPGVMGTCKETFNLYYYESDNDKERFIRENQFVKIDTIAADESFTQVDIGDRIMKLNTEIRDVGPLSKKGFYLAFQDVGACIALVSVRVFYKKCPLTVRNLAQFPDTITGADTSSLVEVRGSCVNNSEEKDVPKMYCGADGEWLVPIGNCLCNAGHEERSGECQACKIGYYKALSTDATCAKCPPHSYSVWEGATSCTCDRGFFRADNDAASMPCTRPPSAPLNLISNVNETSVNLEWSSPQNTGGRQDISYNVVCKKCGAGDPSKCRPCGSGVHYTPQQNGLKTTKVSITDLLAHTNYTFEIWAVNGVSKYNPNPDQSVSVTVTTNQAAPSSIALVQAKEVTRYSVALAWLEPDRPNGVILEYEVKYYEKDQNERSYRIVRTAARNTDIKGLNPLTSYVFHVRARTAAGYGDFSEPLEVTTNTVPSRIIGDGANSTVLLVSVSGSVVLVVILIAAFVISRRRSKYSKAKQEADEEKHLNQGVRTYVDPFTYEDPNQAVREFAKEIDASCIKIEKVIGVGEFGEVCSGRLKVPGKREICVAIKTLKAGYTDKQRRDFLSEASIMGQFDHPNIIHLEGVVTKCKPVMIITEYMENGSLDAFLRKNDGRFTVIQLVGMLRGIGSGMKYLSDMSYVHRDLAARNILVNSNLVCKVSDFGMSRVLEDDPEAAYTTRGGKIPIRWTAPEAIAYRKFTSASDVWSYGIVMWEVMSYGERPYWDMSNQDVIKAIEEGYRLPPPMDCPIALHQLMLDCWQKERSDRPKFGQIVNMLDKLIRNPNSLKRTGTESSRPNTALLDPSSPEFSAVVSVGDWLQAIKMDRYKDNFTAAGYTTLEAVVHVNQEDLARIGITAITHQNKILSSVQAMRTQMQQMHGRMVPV
Ephrin type-A receptor 7 (Homo sapiens), sequence (Q15375 28-998 limits assumed): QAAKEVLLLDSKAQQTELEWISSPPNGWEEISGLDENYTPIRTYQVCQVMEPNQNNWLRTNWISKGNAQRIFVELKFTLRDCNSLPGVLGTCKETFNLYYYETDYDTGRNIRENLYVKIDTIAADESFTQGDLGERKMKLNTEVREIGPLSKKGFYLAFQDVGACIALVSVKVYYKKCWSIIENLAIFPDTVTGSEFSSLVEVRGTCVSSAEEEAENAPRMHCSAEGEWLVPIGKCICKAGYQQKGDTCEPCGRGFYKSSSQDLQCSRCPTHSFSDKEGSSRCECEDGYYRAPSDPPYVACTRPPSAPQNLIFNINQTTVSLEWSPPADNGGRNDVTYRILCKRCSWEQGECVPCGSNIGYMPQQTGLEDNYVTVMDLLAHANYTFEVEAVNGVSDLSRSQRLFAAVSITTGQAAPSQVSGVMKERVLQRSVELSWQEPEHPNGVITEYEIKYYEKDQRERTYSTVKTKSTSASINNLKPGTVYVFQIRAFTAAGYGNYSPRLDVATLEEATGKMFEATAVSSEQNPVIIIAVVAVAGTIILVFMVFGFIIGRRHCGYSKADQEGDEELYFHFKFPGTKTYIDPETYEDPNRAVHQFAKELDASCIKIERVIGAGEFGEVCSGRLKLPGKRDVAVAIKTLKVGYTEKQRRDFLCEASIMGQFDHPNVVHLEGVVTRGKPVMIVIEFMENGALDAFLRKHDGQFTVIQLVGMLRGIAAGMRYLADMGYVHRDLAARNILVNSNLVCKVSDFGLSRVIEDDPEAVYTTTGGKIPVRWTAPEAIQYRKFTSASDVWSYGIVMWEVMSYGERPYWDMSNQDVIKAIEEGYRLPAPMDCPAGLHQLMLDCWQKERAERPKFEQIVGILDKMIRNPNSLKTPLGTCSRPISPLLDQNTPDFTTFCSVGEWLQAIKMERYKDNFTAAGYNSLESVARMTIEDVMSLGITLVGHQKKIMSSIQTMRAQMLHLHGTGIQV
Ephrin type-A receptor 5 (Homo sapiens), sequence (P54756 whole entry): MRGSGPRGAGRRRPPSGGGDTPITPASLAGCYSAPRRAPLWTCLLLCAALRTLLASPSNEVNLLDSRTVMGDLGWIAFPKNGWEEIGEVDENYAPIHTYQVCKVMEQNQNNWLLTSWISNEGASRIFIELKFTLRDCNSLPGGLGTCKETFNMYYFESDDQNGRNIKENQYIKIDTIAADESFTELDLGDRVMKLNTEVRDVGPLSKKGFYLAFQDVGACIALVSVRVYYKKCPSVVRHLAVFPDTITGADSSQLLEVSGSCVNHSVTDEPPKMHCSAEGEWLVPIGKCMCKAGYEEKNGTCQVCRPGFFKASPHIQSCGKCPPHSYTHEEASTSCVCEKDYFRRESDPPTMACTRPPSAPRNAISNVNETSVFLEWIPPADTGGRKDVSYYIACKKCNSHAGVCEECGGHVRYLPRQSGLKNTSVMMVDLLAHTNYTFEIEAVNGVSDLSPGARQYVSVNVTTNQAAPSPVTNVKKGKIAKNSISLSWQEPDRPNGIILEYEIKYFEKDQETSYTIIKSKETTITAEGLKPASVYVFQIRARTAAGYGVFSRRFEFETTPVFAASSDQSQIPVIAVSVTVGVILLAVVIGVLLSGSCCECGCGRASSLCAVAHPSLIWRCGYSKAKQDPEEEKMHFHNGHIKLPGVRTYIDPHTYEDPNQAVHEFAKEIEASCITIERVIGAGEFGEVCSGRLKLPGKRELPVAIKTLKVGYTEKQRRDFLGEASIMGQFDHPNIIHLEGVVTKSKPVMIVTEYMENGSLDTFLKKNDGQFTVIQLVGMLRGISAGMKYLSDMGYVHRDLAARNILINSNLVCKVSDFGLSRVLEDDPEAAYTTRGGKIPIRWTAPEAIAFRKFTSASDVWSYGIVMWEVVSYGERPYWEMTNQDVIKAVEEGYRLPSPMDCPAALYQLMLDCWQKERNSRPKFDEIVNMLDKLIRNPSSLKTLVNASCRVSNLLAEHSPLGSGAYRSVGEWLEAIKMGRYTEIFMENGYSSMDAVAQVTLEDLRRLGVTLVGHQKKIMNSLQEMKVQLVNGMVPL

A word on the residual activity: it is the signal under treatment as a percentage of the control signal. The low end stands for a large loss of activity, the high end for a small loss of activity. On to `NC(=O)Nc1sc(-c2ccc(F)cc2)cc1C(N)=O`, for which the residual activity in [1] stood at 33%; in test [2] it was 93%; in test [3] it was 43%; in [4], 90%; in test [5], 28%; in [6] it was 74%. Moreover, the residual activity in test [7] amounted to 25%; in test [8], 84%; in test [9] it was 54%; in test [10], 11%.
